Results on 92 molecules are retold here after PubChem BioAssay AID1626 (SRMLSC, 2009).

SMILES strings stand for the structures. The campaign covered roughly 220,000 compounds. About 2,000 (0.91%) were called active. Not shown: some 2% with an inconclusive outcome. Rule as the data show it: inconclusive = inhibition above about 80% without an active follow-up result; inactive = below that; test concentration not stated here. These entries were drawn from the full list. Results with a measured potency or affinity are listed apart.

The experiment in a line: M. tuberculosis H37Rv growth inhibitors, H37Rv strain (AID 1626).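 Also: bacteria incubated seven days before Alamar blue readout; 0% = bacteria only wells and 100% = bacteria with antibiotic wells.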 Particulars: hits give high values, concentration not given here.
The term inhibition denotes the relative decrease from the control value, in per cent. For the molecule `COc1ccc2[nH]c(CN3CCC(CO)(CCOc4ccccc4)CC3)c(C)c2c1`, the inhibition is -2.25% (inactive).

For `COc1cccc(CC2(CO)CCCN(Cc3cc4ccccc4[nH]3)C2)c1` (configuration not stated), the inhibition was 9.65% (inactive). Regarding `OCC1(CCOc2ccccc2)CCN(CC2=Cc3cc(Cl)ccc3OC2)CC1`, the inhibition is 6.89% (inactive). Under `COc1cccc(CC2(CO)CCCN(Cc3ccc(C)s3)C2)c1` (configuration not stated) stands 4% (inactive); under `COc1cc(OC)cc(C(=O)NCC(=O)OCC(=O)N2c3ccccc3NC(=O)C2(C)C)c1`, -1.81% (inactive). For the molecule `COc1ccc(CN2CCN(CCCc3ccccc3)CC2)c(OC)c1`, the inhibition was 1.06% (inactive).

On to `COc1cccc(C2C(C(=O)c3cc4cccc(OC)c4o3)=C(O)C(=O)N2c2cc(C)on2)c1OC` (configuration not stated), for which the inhibition was -9.58% (inactive). On to `COc1cc2c(cc1OC)C(C)N(C(=O)c1cc3ccccc3o1)CC2` (configuration not stated), for which the inhibition is 3.79% (inactive). For `Cc1cc(=O)oc2cc(OCC(=O)Nc3ccc(S(=O)(=O)N(C)C)cc3)ccc12`, the inhibition was -9.04% (inactive). As for `O=C(Nc1ccccc1)N1CCN(c2nc3ccccc3s2)CC1`, the inhibition was -10% (inactive). `O=C(Nc1ccc(F)cc1)N1CCN(c2nc3ccccc3s2)CC1`: the inhibition is 6.46% (inactive). With `CC(=O)Cc1nsc(NC(=O)c2ccc(-c3ccc(Cl)cc3Cl)o2)n1`, the inhibition was -7.01% (inactive). Consider `Cc1ccc(OCC(=O)N(Cc2cccs2)C2CCS(=O)(=O)C2)cc1C` (configuration not stated), for which the inhibition is 1.52% (inactive).

Turning to `CC(C)C1OC(c2cccc(NC(=O)c3cccs3)c2)OCC1(C)C` (configuration not stated), the inhibition is 3.13% (inactive). As to `CCCCOc1ccc(CSCCN=C(N)N)cc1`, the inhibition was 10.7% (inactive). Consider `Nc1c(C(=O)NCCN2CCOCC2)c2nc3ccccc3nc2n1Cc1ccccc1`, for which the inhibition was 13.8% (inactive). Under `COc1ccc(CNC(=O)c2c(N)n(CCCN3CCOCC3)c3nc4ccccc4nc23)cc1` stands 16.6% (inactive). With `CCCCCn1c(N)c(C(=O)NCCN2CCOCC2)c2nc3ccccc3nc21`, the inhibition was 27.3% (inactive). Consider `Nc1c(C(=O)NCc2ccc(F)cc2)c2nc3ccccc3nc2n1CCCN1CCOCC1`, for which the inhibition is 14.5% (inactive).

Consider `COc1ccc(CCNC(=O)c2c(N)n(CCN3CCOCC3)c3nc4ccccc4nc23)cc1OC`, for which the inhibition was 20.2% (inactive).

For the molecule `Nc1c(C(=O)NCCN2CCOCC2)c2nc3ccccc3nc2n1CCc1ccccc1`, the inhibition was 34.9% (inactive). Take `CS(=O)(=O)c1ccc(C(=O)OCC(=O)NC23CC4CC(CC(C4)C2)C3)cc1[N+](=O)[O-]`: the inhibition is 6.01% (inactive).

With `Cc1c(N=C2SCC(=O)N2/N=C\c2ccc(Br)cc2)c(=O)n(-c2ccccc2)n1C`, the inhibition was 2.9% (inactive). `Cn1c(N)c(C(=O)COC(=O)CCCc2nc3ccccc3s2)c(=O)n(C)c1=O`: the inhibition was 3.44% (inactive).

Turning to `COc1cc(C(=O)NCCc2ccc(S(=O)(=O)N3CCCC3)cc2)cc(OC)c1OC`, the inhibition is -6.26% (inactive). For `CCCC1(C(=O)OCC)NC(c2ccc(O)cc2)C2C(=O)N(c3ccc4c(c3)OCCO4)C(=O)C21` (configuration not stated), the inhibition was 11.1% (inactive). With `COc1cccc(NC(=O)NC2CCCc3ccccc32)c1` (configuration not stated), the inhibition was 0.07% (inactive). As to `O=C(O)CSc1c2c(nc3cc(C(=O)NCCN4CCOCC4)ccc13)CCC2`, the inhibition was -7.4% (inactive). Take `O=C(NCCCN1CCOCC1)c1ccc(CS(=O)(=O)Cc2ccc(Cl)cc2)o1`: the inhibition was 2.9% (inactive). In the case of `O=c1oc2ccccc2c(Nc2ccccc2)c1[N+](=O)[O-]`, the inhibition is -3.06% (inactive).

As for `Cc1ccc(Nc2c([N+](=O)[O-])c(=O)oc3ccccc23)cc1C`, the inhibition is 60.5% (inactive).

`CN1C(=O)NC(=O)/C(=C\C=C\c2ccccc2[N+](=O)[O-])C1=O`: the inhibition is 3.14% (inactive). As to `N#C/C(=C\c1ccc(N2CCOCC2)o1)C(=O)NCCc1ccccc1`, the inhibition was 1.46% (inactive).

With `N#C/C(=C/c1ccc(Br)s1)C(=O)NCCc1c[nH]c2ccccc12`, the inhibition is -14% (inactive). To `O=C(Nc1ccccc1)N(Cc1ccccc1)Cc1ccccc1` belongs 9.83% (inactive); to `C=CCNC(=O)Nc1cc(Cl)ccc1OC`, -2.63% (inactive); to `CC(=O)c1cccc(OCC(=O)c2cc(C)n(-c3cc(C)on3)c2C)c1`, 17.2% (inactive). Under `Cc1cc(C(=O)COc2ccc3ccc(=O)oc3c2)c(C)n1C` stands -5.12% (inactive); under `Cc1ccc2occ(C3N[C@H](C(=O)O)CS3)c(=O)c2c1` (some centres not stated), -2.55% (inactive); under `COc1ccc(NS(=O)(=O)c2ccc3nc(COc4ccc5ccccc5c4)[nH]c3c2)cc1`, 15.1% (inactive). `COc1ccc(NS(=O)(=O)c2ccc3nc(COc4ccc(C#N)cc4)[nH]c3c2)cc1`: the inhibition was 12.1% (inactive).

Consider `CC(=O)c1c(C)nn(CC(O)Cn2c3c(c4cc(C)ccc42)CCCC3=O)c1C` (configuration not stated), for which the inhibition is 7.8% (inactive).

For the molecule `COc1cccc(-n2nnc3c(=O)n(CC(=O)N4CCC(Cc5ccccc5)CC4)cnc32)c1`, the inhibition is 2.62% (inactive). Consider `COc1ccc(-n2nnc3c(=O)n(CC(=O)N4CCC(Cc5ccccc5)CC4)cnc32)cc1`, for which the inhibition was -2.81% (inactive). To `O=C1[C@@H]2[C@@H]3C[C@@H]([C@H]4ON=C(c5ccc(OCc6ccccc6)cc5)[C@@H]34)[C@@H]2C(=O)N1c1ccc2c(c1)OCO2` belongs 0.02% (inactive); to `O=C(Nc1ccc(-c2cnco2)cc1)c1ccccc1`, 3.05% (inactive). Turning to `O=C(Nc1ccc(-c2cnco2)cc1)c1ccc(Cl)cc1`, the inhibition is -6.64% (inactive). For `Cc1cc(C(C)(C)C)ccc1OCCn1ccnc1`, the inhibition was -6.1% (inactive). Take `O=C(Cc1ccccc1)N/N=C/c1ccccc1Cl`: the inhibition was 7.74% (inactive). As to `CC(C)CNC(=O)CCc1nc(-c2ccccc2)no1`, the inhibition was -9.52% (inactive). For the molecule `O=C(O)CCc1nc(-c2ccc(Cl)cc2)no1`, the inhibition is -0.01% (inactive).

For `Cc1cccc(-c2noc(CCCC(=O)Nc3ccc(C(N)=O)cc3)n2)c1`, the inhibition was 0.64% (inactive). Turning to `Cc1ccc(-c2noc(CCC(=O)Nc3ccccc3C)n2)cc1`, the inhibition was 13.8% (inactive). Consider `CCOC(=O)c1cccc(NC(=O)CCc2nc(-c3ccccc3F)no2)c1`, for which the inhibition was 66.8% (inactive).

Turning to `Cc1cccc(-c2noc(CCC(=O)Nc3ccccc3)n2)c1`, the inhibition was 1.97% (inactive). With `COc1ccc(-c2noc(CCCC(=O)Nc3ccc(C(N)=O)cc3)n2)cc1`, the inhibition is -9.14% (inactive).

In the case of `Cc1cccc(-c2noc(CCC(=O)Nc3ccc(C(N)=O)cc3)n2)c1`, the inhibition was 0.33% (inactive). Regarding `O=C(CCc1ccccc1)NCCc1nc2ccccc2[nH]1`, the inhibition is -3.29% (inactive). Under `CCN(c1ccccc1)S(=O)(=O)c1ccc(Cl)c(NC(=O)CN2C(=O)NC3(CCCC3)C2=O)c1` stands -9.72% (inactive); under `CCC(C)(C(=O)NC1CCCC1)N(C)C(=O)c1ccccn1` (configuration not stated), -3.46% (inactive); under `COc1ccc2c(CC(=O)OCC(=O)c3ccccc3OC)coc2c1`, 3.25% (inactive). On to `O=C(CN1CCCCCCC1)Nc1ccc(Cl)cc1Cl`, for which the inhibition is -1.9% (inactive). Regarding `CC1=NN(c2ccccc2)C(=O)/C1=C\c1sccc1C`, the inhibition is -4.07% (inactive).

`COC(=O)c1ccc(/C=N/OCC(=O)NCc2ccc(F)cc2)cc1`: the inhibition was 6.23% (inactive). On to `CC(C)CC1NC2(C(=O)N(C)c3ccccc32)C2C(=O)N(C(C)C)C(=O)C12` (configuration not stated), for which the inhibition is 0.86% (inactive). Take `N#Cc1c(-c2ccccc2)nc2n(-c3ccccc3)nc(C(=O)Nc3ccccc3)n2c1=O`: the inhibition was 8.32% (inactive). Under `N#Cc1ccccc1CSc1nnc(Cc2ccccc2)o1` stands 0.34% (inactive); under `CC(C)=Cc1c(O)nc2ccccn2c1=O`, -3.05% (inactive); under `Cc1c(NC(=O)CSCc2ccc(Br)cc2)c(=O)n(-c2ccccc2)n1C`, -6.02% (inactive).

As for `CCc1ccccc1NC(=O)CCc1nc(-c2ccc(C)cc2)no1`, the inhibition was -5.75% (inactive). For the molecule `NC(=O)c1ccc(NC(=O)CCCc2nc(-c3ccccc3Cl)no2)cc1`, the inhibition was -1.91% (inactive). With `Cc1ccc(-c2noc(CCC(=O)Nc3ccc(C)cn3)n2)cc1`, the inhibition is 25.6% (inactive). For `COc1ccccc1-c1noc(CCC(=O)Nc2ccccc2Cl)n1`, the inhibition was -5.64% (inactive). As to `O=C(/C=C/c1ccco1)N(Cc1cccc(Br)c1)C1CCS(=O)(=O)C1` (configuration not stated), the inhibition was -13.6% (inactive). As to `Cc1ccc(NC(=O)c2ccc(N3CCOCC3)c([N+](=O)[O-])c2)cc1S(=O)(=O)N1CCOCC1`, the inhibition is 5.87% (inactive). In the case of `CCN(CC)CCNCc1cc(Cl)c(OCC(=O)Nc2ccccc2)c(OC)c1`, the inhibition was 7.36% (inactive). Turning to `COc1cc(CNCC(C)C)cc(Br)c1OCC(=O)Nc1ccccc1`, the inhibition was 0.75% (inactive).

`O=C(Cn1c2[n+](c3ccccc31)CC(O)CS2)c1ccccc1` (configuration not stated): the inhibition is -6.67% (inactive). Consider `CCC(=O)N1CCN(c2ccc(OC)cc2[N+](=O)[O-])CC1`, for which the inhibition is -1.32% (inactive).

Regarding `NS(=O)(=O)c1ccc(-c2ccc(/C=C3\SC(=S)N(C4CCS(=O)(=O)C4)C3=O)o2)cc1` (configuration not stated), the inhibition was -2.38% (inactive).

`NS(=O)(=O)c1ccc(-c2ccc(C=NC3CCS(=O)(=O)C3)o2)cc1` (configuration not stated): the inhibition is -11.7% (inactive). In the case of `CC(C)Cn1c(N)c(C(=O)COC(=O)c2ccc(F)cc2)c(=O)n(C)c1=O`, the inhibition was 6.86% (inactive). Consider `CN(C)c1nc(N)nc(CSc2nnnn2-c2ccc(F)cc2)n1`, for which the inhibition is -2.97% (inactive).

For the molecule `CC(=O)c1ccc(OC(=O)c2ccc(Br)o2)cc1`, the inhibition was -1.59% (inactive).

`CCCOc1ccc(OC(=O)c2ccc(Br)o2)cc1`: the inhibition was 3.47% (inactive).

For `CCC(=O)NCCc1nc2ccccc2n1Cc1ccccc1`, the inhibition was -11.3% (inactive). Under `CCC(=O)Nc1nc2ccccc2n1CCN(CC)CC` stands -1.49% (inactive). Take `CCC(=O)Nc1nonc1-c1nc2ccccc2n1Cc1ccccc1`: the inhibition was 22.2% (inactive).

In the case of `CC(=O)NCCc1nc2ccccc2n1Cc1ccc(Cl)cc1`, the inhibition was -2.45% (inactive). With `CCC(=O)NCCc1nc2ccccc2n1Cc1ccc(C)cc1`, the inhibition is -3.53% (inactive). Under `CCC(=O)Nc1nc2ccccc2n1CCN(C)C` stands 0.79% (inactive); under `NCCNC(=O)Cc1cccc(NC(=O)Cc2ccc(Nc3ncnc4c3ncn4[C@@H]3O[C@H](CO)[C@@H](O)[C@H]3O)cc2)c1`, 10.9% (inactive).
